Screens: PubChem BioAssay, National Center for Advancing Translational Sciences (NCATS)
APE1 inh: APE1 (human) endonuclease inhibition. actives 0.35% (n = 350,000). AID 2517. recombinant APE1, TAMRA/BHQ-2 abasic DNA cleavage fluorescence. Potency, µM (titrated, usually from 65.8 µM), inactives show top-dose activity change, negative = inhibition, hits mostly inhibitors;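 further: potency means the concentration at half of the fitted maximal effect; plate controls were vehicle for no effect and reference inhibitor for full effect; nearly all actives have a fitted effect of over 55% in size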
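Readout is kinetic fluorescence (ex 525, em 598 nm) from cleavage of 50 nM TAMRA/BHQ-2 THF abasic duplex by 0.75 nM APE1, compound added 15 min beforehand at RT.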
RECQ1 helicase: RECQ1 (human) helicase inhibition; Potency, µM (series often up to 57.3 µM), for the others: top-dose activity, negative = inhibition, most hits filed as inhibitors; P46063; actives 0.54% (n = 240,000); AID 2549; RECQ1 DNA unwinding, red fluorescence kinetic read;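 further: potency means the concentration at half of the fitted maximal effect; plate controls were vehicle for no effect and no enzyme for full effect; nearly all actives have a fitted effect of over 30% in size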
Target sequence (P46063 whole entry, looked up): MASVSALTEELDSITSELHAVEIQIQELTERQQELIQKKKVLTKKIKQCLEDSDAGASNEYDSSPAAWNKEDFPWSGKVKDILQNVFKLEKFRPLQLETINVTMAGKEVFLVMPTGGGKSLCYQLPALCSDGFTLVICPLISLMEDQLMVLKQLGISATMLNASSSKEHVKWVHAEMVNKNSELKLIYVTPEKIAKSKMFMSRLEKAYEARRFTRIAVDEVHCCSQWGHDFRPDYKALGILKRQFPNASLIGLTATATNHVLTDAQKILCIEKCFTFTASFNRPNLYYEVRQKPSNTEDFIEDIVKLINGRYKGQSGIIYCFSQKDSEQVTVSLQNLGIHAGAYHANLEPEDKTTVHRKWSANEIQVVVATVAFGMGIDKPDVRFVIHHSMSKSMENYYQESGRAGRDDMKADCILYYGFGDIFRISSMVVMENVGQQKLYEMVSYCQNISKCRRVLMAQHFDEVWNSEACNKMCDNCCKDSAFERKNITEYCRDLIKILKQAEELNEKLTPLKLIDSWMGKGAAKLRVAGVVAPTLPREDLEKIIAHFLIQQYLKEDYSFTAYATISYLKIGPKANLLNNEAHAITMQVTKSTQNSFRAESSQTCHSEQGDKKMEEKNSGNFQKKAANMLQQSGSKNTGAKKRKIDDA
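50 nM RECQ1T1 preincubated 15 min with compound in Tris pH 8.0 buffer with MgCl2, DTT, Tween-20 and 2.5 ug/ml poly(dI-dC); started with 200 nM TAMRA/BHQ-2 forked duplex and 2 mM ATP. Unwinding read as fluorescence (525/598 nm), two reads 2 h apart.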
KDM4E inh: blocks human JMJD2E demethylase activity; Potency, µM (series often up to 57.1 µM), for the others: top-dose activity change, negative = inhibition, usual class: inhibitors; actives 1.6% (n = 230,000); AID 2147; JMJD2E catalytic domain, FDH-coupled NADH fluorescence (FDH is formaldehyde dehydrogenase); B2RXH2; active means well fitted inhibition curve with a large enough effect, not every such curve was filed as active; inconclusive means small, poorly fitted or top-dose-only effect, or another doubt; inactive means no such curve, though single readings can be large or run the other way;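 further: potency means the concentration at half of the fitted maximal effect; 0% = wells with enzyme and -100% = buffer wells without enzyme; nearly all actives have a fitted effect of over 50% in size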
PKM2 activator: increases activity of human pyruvate kinase M2 | purified PKM2, Kinase-Glo ATP luminescence, activation; response scale: 0% is enzyme alone, no compound | Potency, µM (top dose mostly 57.5 µM), for the others: at the top dose activation, hits mostly activators | actives 0.34% (n = 260,000); further: potency means the concentration at half of the fitted maximal effect; on the % scale 0 is the no-effect control and ±100 the full control effect; nearly all actives have a fitted effect of over 55% in size
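Purified hPK-M2 (>95% pure) converted ADP (0.1 mM final) to ATP with 0.5 mM PEP in 50 mM imidazole pH7.2, KCl, MgCl2, Tween 20, BSA; 1 h at room temperature. ATP detected by Kinase-Glo luminescence.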
BLM inh: inhibitors of human Bloom syndrome helicase BLM | P54132 | AID 2528 | recombinant BLM DNA unwinding, fluorescence dequenching | Potency, µM (series often up to 56.1 µM), without a hit: at the highest dose activity change, negative = inhibition, most hits filed as inhibitors | actives 0.2% (n = 350,000);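 further: potency means the concentration at half of the fitted maximal effect; plate controls were vehicle for no effect and no enzyme for full effect; nearly all actives have a fitted effect of over 35% in size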
HeLa viability: HeLa cytotoxicity, CellTiter-Glo readout; activity change, negative = cytotoxicity, % at 57.5 µM; HeLa viability, CellTiter-Glo ATP luminescence, 24 h; 230 tested, under 10 active; shares compounds with PKM2 activator; AID 1898; further: % of control where 0% means no effect
* marks the source's active call; other numbers are inactive results; i = inactive; u = inconclusive; x = no result shown; [ ] = another dose, or the depositor's remark. Only a selection was taken, and hits are over-represented in it overall. Unless noted, the call rests on the fitted dose curve; in most records, active means well fitted curve in the direction sought with a large enough effect; inconclusive means small, poorly fitted or top-dose-only effect, or another doubt; inactive means no such curve, though single readings can be large; an effect the other way counts as inactive or inconclusive.

SMILES | APE1 inh | RECQ1 helicase | KDM4E inh | PKM2 activator | BLM inh | HeLa viability
Cc1ccc(-n2c(Cc3cccn3C)nnc2SCC(N)=O)cc1 | 0% | i | -5% | -3% | 0% | x
Cc1cc(C)n2nc(SCc3cc(=O)oc4ccc5ccccc5c34)nc2n1 | 13% | -2% | u | 2.8µM* | -3% | 0
COc1cccc(-c2nn(C)c3sc(C(=O)NCc4ccc(C)o4)cc23)c1 | 3% | 0% | -3% | 2.5µM* | 7% | u
C[C@@H]1CN(S(=O)(=O)c2ccc3c(c2)OCCO3)CCN1S(=O)(=O)c1c(F)cccc1F | 30% | x | x | x | x | -2
COc1ccc(S(=O)(=O)N2CCN(S(=O)(=O)c3c(F)cccc3F)CC2)cc1 | 32% | x | x | x | x | 4
O=S(=O)(c1ccc2c(c1)OCCO2)N1CCN(S(=O)(=O)c2cc(F)c(F)cc2F)CC1 | x | x | x | x | x | -5
Cc1cc2c(s1)c1cnn(Cc3cc(C(F)(F)F)cc(Cl)c3F)c(=O)c1n2C | x | x | x | x | x | 14
CCCCC(=O)N(Cc1ccc(-c2ccccc2-c2nn[nH]n2)cc1)[C@@H](C(=O)O)C(C)C | -4% | x | x | x | x | x
Nc1nc(Nc2ccccc2)nc(NC2CCCCC2)c1[N+](=O)[O-] | -7% | x | x | x | u | x
N#Cc1c(NC(=O)c2ccc(Br)o2)n(-c2ccccc2)c2nc3ccccc3nc12 | -11% | 18% | u | 3% | u | x
O=S(=O)(c1ccccc1)N1CCN(S(=O)(=O)c2ccc3c(c2)OCCO3)CC1 | x | x | x | x | x | 0
CC(=O)OC[C@@H]1O[C@H](CCO/N=C(\C)CCN2CCc3nc(-c4ccccc4)c(-c4ccccc4)cc3C2)C=C[C@@H]1OC(C)=O | 25%[12.4 µM] | -4%[11.5 µM] | x | x | -1%[12.4 µM] | x
COc1ccc2nc3ccccc3nc2c1N | u | -1% | u | 7% | u | x
COc1ccc(CCC(=O)N2CCN(S(=O)(=O)c3cccs3)CC2)cc1 | -2% | x | x | x | x | x
Nc1cc2c3c(cccc3c1)C(=O)N(CCN1CCCC1)C2=O | u | u | -13% | -3% | 118% | x
COc1ccc(C(=O)N/N=C/c2ccc(N3CCOCC3)o2)cc1OC | 2% | -10% | -26% | 2.5µM* | -4% | 1
O=C(NCc1ccc2c(c1)OCO2)c1ccc(NS(=O)(=O)c2ccc3c(c2)OCCO3)cc1 | -12% | -2% | -9% | 4.5µM* | -2% | 1
Cc1cc2c(s1)c1cnn(Cc3cccc(Cl)c3)c(=O)c1n2C | x | x | x | x | x | -1
COc1ccc(Cn2ncc3c4sc(C)cc4n(C)c3c2=O)cc1 | x | x | x | x | x | 3
C/C=C1\C(=O)C[C@H]2[C@@H]3CCC4=CC(=O)CC[C@]4(C)[C@H]3CC[C@]12C | 1% | -5% | x | x | x | x
O=C(/C=C/c1ccc(O)c(O)c1)O[C@@H]1C[C@](O)(C(=O)O)C[C@@H](O)[C@H]1O | 3% | x | x | x | x | x
Oc1ccc(-c2nc(-c3ccc(O)c(O)c3)cs2)cc1 | u | u | 28µM* | 3.2µM* | -13% | -5
Oc1ccc(COCc2ccccc2)c2cccnc12 | 3% | -16% | u | 2% | 3% | x
COc1ccc(OC)c(NC2=C(c3ccccc3)C(=O)c3ccccc32)c1 | x | x | x | x | -13% | x
CC(C)S | 8% | -5% | x | x | x | x
SMILES | APE1 inh | RECQ1 helicase | KDM4E inh | PKM2 activator | BLM inh | HeLa viability
Cc1nn2c(=O)cc(COC(=O)c3ccc(NC(=O)CCc4ccccc4)cc3)nc2s1 | x | x | x | x | -9% | x
CCc1c2c(nc3ccc(OC)cc13)-c1nc3ccccc3c(=O)n1C2 | -1% | 2% | x | x | -14% | x
CCN1C(=O)/C(=C\N(C(C)=O)c2ccccc2)OC1=S | 1% | 3% | -2% | 0% | 0% | x
O=C(c1cccs1)N1CCCC(c2nc3c(nnn3Cc3cccc(Cl)c3)c(=O)[nH]2)C1 (stereo not drawn) | 18%[12.4 µM] | x | x | 12% | -1% | x
COc1ccccc1CNc1ncnc2ccc(-c3cccc(C#N)c3)cc12 | -4% | -13% | x | x | 0% | x
Cc1cccc(N2CCN(C(=O)c3c(C)nn(Cc4ccccc4Cl)c3C)CC2)c1C | 4% | -6% | -21% | 3.5µM* | 2% | u
Cn1c2ccccc2c2nnc(SC3CCOC3=O)nc21 (stereo not drawn) | 7% | -4% | 4% | 14µM* | 2% | 2
O=C(CSc1nnc(-c2ccncc2)n1Cc1ccco1)Nc1ccccc1Cl | -5% | -14% | 3% | 2% | -1% | x
COc1ccc(Cn2ncc3c4sc(C)cc4n(C)c3c2=O)cc1F | x | x | x | x | x | 11
C[C@H]1CN(S(=O)(=O)c2c(F)cccc2F)CCN1S(=O)(=O)c1ccc2c(c1)OCCO2 | 37% | x | x | x | x | 0
CC(C)[N+]1(C)[C@@H]2CC[C@H]1CC(OC(=O)[C@@H](CO)c1ccccc1)C2 (stereo partly drawn) | -3% | -1% | 12% | x | 0% | x
CC(=O)c1cc2c(s1)c1cnn(Cc3ccccc3F)c(=O)c1n2C | x | x | x | x | x | -1
Cc1c(C(=O)N2CCOCC2)[nH]c2c1C(=O)CC(c1ccccc1Cl)C2 (stereo not drawn) | -3% | i | 8% | 16µM* | -2% | -14
CCOc1ccc(N(CC(=O)Nc2ccccc2CC)S(=O)(=O)c2c(C)noc2C)cc1 | x | x | x | x | -6% | x
COc1ccc(S(=O)(=O)c2ccc(O)cc2)cc1 | 9% | -10% | -2% | 4.5µM* | -6% | 0
COc1c(C)c2c(c(O)c1C/C=C(\C)CCC(=O)OCCN1CCOCC1)C(=O)OC2 | -4% | x | x | x | x | x
Cc1cccc(NS(=O)(=O)c2cc3c(cc2C)NC(=O)CO3)c1 | 11% | x | x | 0.71µM* | -1% | -15
c1ccc2[nH]c(CSc3nnc(-c4ccncc4)o3)nc2c1 | -3% | i | u | 1.8µM* | -4% | -1
COc1ccc(CC(=O)Nc2sc3c(c2C(=O)Nc2c(C)cccc2C)CCCCC3)cc1 | x | x | x | x | -12% | x
O=C(Cc1cccs1)N1CCCC(c2nc3c(nnn3Cc3cccc(Cl)c3)c(=O)[nH]2)C1 (stereo not drawn) | -8% | -9% | -1% | 16µM* | -12% | -12
Cc1cc2c(s1)c1cnn(Cc3ccc(C(C)C)cc3)c(=O)c1n2C | x | x | x | x | x | -7
COc1cc([C@@H]2Oc3cc(C4Oc5cc(O)cc(O)c5C(=O)[C@H]4O)ccc3O[C@H]2CO)ccc1O (stereo partly drawn) | -9% | x | x | x | x | x
O=[N+]([O-])c1ccc(NCCCNS(=O)(=O)c2ccccc2)c(Cl)c1 | -2% | -2% | -9% | 7.9µM* | -5% | -28
COc1ccc(C(=O)NC(=S)NNC(=O)c2cnccn2)cc1 | 4% | -13% | 2% | -22% | 2% | x
O=S(=O)(c1ccc2c(c1)OCCO2)N1CCN(S(=O)(=O)c2ccc(F)cc2F)CC1 | x | x | x | x | x | 0
COC(=O)Nc1ccc(Cl)c(Cl)c1 | -6% | -3% | x | x | -5% | x
